PubChem BioAssay (NCATS)
Records with an inconclusive call do not appear. The source made the active and inactive calls. Unless noted, calls follow the shape of the dose curve; as a rule, active = well fitted curve in the direction sought with a large enough effect; inconclusive = small, poorly fitted or top-dose-only effect, or another doubt; inactive = no such curve, though single readings can be large; an effect the other way counts as inactive or inconclusive.

How the values were obtained:
[1] = Cell Viability - BJ (AID 421; calls by dose curve;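 also: potency is read from the fitted curve at half-maximal effect; cells exposed to compound for 40 hours at 37 °C before readout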); conditions: BJ fibroblast viability, qHTS
Procedure, shortened: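 Quantitative HTS: ATP depletion in BJ cells after 40 hr compound exposure in complete culture medium, detected with CellTiter-Glo; AC50 from standard Hill fits.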

[2] = Cell Viability - HepG2 (AID 433; calls by dose curve;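 also: potency is read from the fitted curve at half-maximal effect; potency for ATP loss meaning cytotoxicity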); conditions: qHTS
Procedure, shortened: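 HepG2 hepatocellular carcinoma cells (1500/well) were treated with compounds for 40 h at 37 °C in complete medium; intracellular ATP was read by CellTiter-Glo luminescence. Data were normalized to DMSO and 100 uM tamoxifen, and AC50 came from Hill fits.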

[3] = Cell Viability - N2a (AID 540); conditions: N2a mouse neuroblastoma cell viability; activity change, negative = cytotoxicity: at 92.2 µM (top of the series);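 also: plate controls were DMSO alone for no effect and tamoxifen control for full effect; nearly all actives have a fitted effect of over 45% in size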
Procedure, shortened: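 Mouse neuroblastoma N2a cells, 1500/well, exposed to compounds 40 h at 37 °C in complete medium. Viability measured as cellular ATP by CellTiter-Glo luminescence; AC50 from Hill fits of concentration-response.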

[4] = Cellular Toxicity (caspase-3) HepG2 (AID 654); conditions: HepG2 caspase-3 activation, luminescence, 0% = DMSO only, 100% = tamoxifen; series mostly up to 92.2 µM;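 also: cells exposed to compound for 16 hours before reading; 0% = DMSO alone and 100% = caspase signal from 100 µM tamoxifen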
Procedure, shortened: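 HepG2 cells (1500/well) were treated 16 h at 37 °C in complete medium, then caspase 3/7 activity was read by Caspase-Glo luminescence. Data were normalized to DMSO and 100 uM tamoxifen; AC50 came from Hill-equation fits of qHTS concentration-response.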

[5] = Cellular Toxicity (caspase-3) Jurkat (AID 655); conditions: Jurkat caspase-3 activation, luminescence; caspase-3 activation: at 92.2 µM (top of the series), DMSO = 0%, tamoxifen = 100%;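 also: cells exposed to compound for 16 h at 37 °C before reading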
Procedure, shortened: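 Jurkat cells (5000/well) in complete medium were treated with compounds for 16 hr at 37 °C, then Caspase-Glo 3/7 luminescence was read after 20 min at room temperature. Data normalized to DMSO (basal) and 100 uM tamoxifen (100%); AC50 from Hill fit.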

[6] = Cellular Toxicity (caspase-3) HUV-EC-C (AID 656); conditions: HUV-EC-C cells, caspase-3 activation (apoptosis), vehicle = 0, 100 µM tamoxifen = 100%; series mostly up to 92.2 µM
Procedure, shortened: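 HUV-EC-C endothelial cells, 1000/well, were pre-incubated 5 hr at 37°C, then exposed to compounds for 16 hr at 37°C. Caspase-Glo 3/7 luminescence was read after 20 min at room temperature. AC50 came from Hill fits, normalized to DMSO and 100 uM tamoxifen.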

[7] = Cellular Toxicity (caspase-3) BJ (AID 658); conditions: BJ fibroblasts, luminescence, normalized: DMSO 0%, staurosporine 100%; series mostly up to 91.7 µM;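 also: 0% = DMSO basal and 100% = 10 µM staurosporine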
Procedure, shortened: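 Readout: Caspase-Glo 3/7 luminescence increase in BJ cells after 16 hr treatment at 37 °C. Staurosporine and tamoxifen served as positive controls; AC50 values came from Hill modelling of data normalized to DMSO and 10 uM staurosporine.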

[8] = Cellular Toxicity (caspase-3) NIH 3T3 (AID 666); conditions: NIH 3T3 caspase-3 activation, apoptosis/toxicity; series mostly up to 92.2 µM;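 also: caspase signal read after 16 h compound exposure; 0% = DMSO basal and 100% = 100 µM tamoxifen stimulation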
Procedure, shortened: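 Mouse NIH 3T3 fibroblasts (1000/well) treated 16 h at 37 C; caspase-3/7 activity measured by Caspase-Glo 3/7 luminescence after 20 min. Normalized to DMSO and 100 uM tamoxifen; AC50 from Hill fits.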

[9] = target: Cytochrome P450 3A4 (Homo sapiens) (UniProt P08684); assay: qHTS Assay for Inhibitors and Substrates of Cytochrome P450 3A4 (AID 884); conditions: recombinant CYP3A4, Luciferin-PPXE luminescence; series mostly up to 57.1 µM; also: % is scaled to controls: 0 for no effect and ±100 for the full control effect; nearly all actives have a fitted effect of over 50% in size
Procedure, shortened: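 20 nM human CYP3A4 with 25 uM Luciferin-PPXE (at KM) in 200 mM KPO4, preincubated 10 min with compound; NADPH regeneration started a 60 min RT reaction. Luciferin detected by luminescence, normalized to 57 uM ketoconazole as full inhibition.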

[10] = MultiTox-Fluor Cytotoxicity Assay - LYMP1-001 - Dead Cells (AID 946); conditions: LYMP1-001 lymphoblastoid cells, dead-cell protease fluorescence; series mostly up to 92.2 µM;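 also: 0% = DMSO and 100% = tetraoctylammonium bromide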
Procedure, shortened: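 In this qHTS, 15 uM tetraoctylammonium bromide defined 100% and DMSO defined basal activity. Lymphoblastoid cells (LYMP1-001, 2500 per well) received compound for 16 hr at 37 C before a fluorogenic dead-cell substrate readout at 485/520 nm.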

[11] = MultiTox-Fluor Cytotoxicity Assay - LYMP1-002 - Dead Cells (AID 960); conditions: LYMP1-002 lymphoblastoid cells, dead-cell protease fluorescence; series mostly up to 46.1 µM;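 also: 0% = DMSO and 100% = tetraoctylammonium bromide; nearly all actives have a fitted effect of over 60% in size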
Procedure, shortened: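 Human lymphoblastoid LYMP1-002 cells, 2500/well, treated 16 h at 37 C; dead-cell protease cleavage of bis-AAF-R110 read by fluorescence (485/520); normalized to DMSO and 15 uM tetraoctylammonium bromide; AC50 from Hill fit.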

[12] = Cell Viability - LYMP2-009 (AID 968); conditions: LYMP2-009 lymphoblastoid cell viability; series mostly up to 92.2 µM;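 also: 0% = DMSO alone and the full-kill end = tetraoctylammonium bromide at 92 µM; nearly all actives have a fitted effect of over 55% in size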
[13] = Cell Viability - LYMP2-016 (AID 984); conditions: LYMP2-016 lymphoblastoid cell viability, qHTS; series mostly up to 92.2 µM; also: % is scaled to controls: 0 for no effect and ±100 for the full control effect; nearly all actives have a fitted effect of over 55% in size
Procedure, shortened: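 Human lymphoblastoid cells (LYMP2-016), 2500/well in complete medium, preincubated 5 hr at 37 C, then compound-treated 24 hr at 37 C. Intracellular ATP read by CellTiter-Glo luminescence after 30 min at room temperature; AC50 from Hill-equation concentration-response fits.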

[14] = Cell Viability - LYMP2-026 (AID 989); conditions: LYMP2-026 lymphoblastoid cell viability, qHTS; series mostly up to 92.2 µM; also: % is scaled to controls: 0 for no effect and ±100 for the full control effect; nearly all actives have a fitted effect of over 50% in size
Procedure, shortened: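 Human lymphoblastoid LYMP2-026 cells, 2500/well, exposed to compound 24 h at 37 C in complete medium. Viability as intracellular ATP by CellTiter-Glo luminescence; AC50 from Hill fits of qHTS concentration-response.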

[15] = target: Vitamin D3 receptor (Homo sapiens) (UniProt P11473); assay: qHTS assay for small molecule agonists of vitamin D receptor signaling (AID 588543; calls by dose curve;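 also: 0% = DMSO basal and 100% = reference agonist control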); conditions: HEK293T VDR-UAS-bla, beta-lactamase ratio, 16 h; series mostly up to 76.8 µM
Procedure, shortened: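 GeneBLAzer VDR-UAS-bla HEK293T cells in 2% charcoal-stripped FBS medium were dosed with compound titrations for 16 h at 37 °C; CCF4 β-lactamase readout (405 nm ex, 460/530 nm em). EC50 and efficacy from Hill fits, normalized to 50 nM calcitriol (100%) and DMSO (0%).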

[16] = target: Thyroid hormone receptor beta (Homo sapiens) (UniProt P10828); assay: qHTS assay for small molecule agonists of thyroid hormone receptor beta signaling (AID 588545; calls by dose curve); conditions: TR-UAS-bla GripTite HEK 293, beta-lactamase ratio, agonist mode, 18 h; series mostly up to 76.7 µM
Procedure, shortened: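 In this cell-based screen, titrated compounds act on HEK 293 cells held in medium with 2% charcoal/dextran FBS, NEAA and pyruvate for 18 hrs at 37 C. Responses are expressed relative to T3 (10 nM) as 100% and basal DMSO as 0%.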

[17] = MultiTox-Fluor Cytotoxicity Assay - LYMP1-002 - Live Cells (AID 955); conditions: LYMP1-002 lymphoblastoid live-cell protease fluorescence viability; series mostly up to 46.1 µM; also: % is scaled to controls: 0 for no effect and ±100 for the full control effect
Procedure, shortened: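 Human lymphoblastoid LYMP1-002 cells, 2500/well, treated 16 h at 37 C in complete medium. Live-cell protease activity via GF-AFC fluorescence (Ex/Em 405/510) after 60 min reagent incubation; AC50 from Hill fits.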

[18] = Cell Viability - LYMP2-011 (AID 969); conditions: LYMP2-011 lymphoblastoid cells viability; series mostly up to 92.2 µM;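 also: 0% = DMSO only and full inhibition = 92 µM tetraoctylammonium bromide; nearly all actives have a fitted effect of over 60% in size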
Procedure, shortened: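 2500 cells/well in complete medium, compound-treated 24 h at 37 C. Viability read as intracellular ATP by CellTiter-Glo luminescence after 30 min at room temperature. AC50 from Hill fits of qHTS concentration-response data.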

[19] = Cell Viability - LYMP2-017 (AID 972); conditions: LYMP2-017 lymphoblastoid cell viability; series mostly up to 92.2 µM; also: % is scaled to controls: 0 for no effect and ±100 for the full control effect; nearly all actives have a fitted effect of over 55% in size
Procedure, shortened: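 LYMP2-017 human lymphoblastoid cells (2500/well) settled 5 hr at 37 C, then exposed to compound 24 hr at 37 C in complete medium. Viability taken as intracellular ATP by CellTiter-Glo luminescence after 30 min at RT; AC50 from Hill fits.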

Sequence of Cytochrome P450 3A4 (Homo sapiens) (P08684 whole entry, looked up): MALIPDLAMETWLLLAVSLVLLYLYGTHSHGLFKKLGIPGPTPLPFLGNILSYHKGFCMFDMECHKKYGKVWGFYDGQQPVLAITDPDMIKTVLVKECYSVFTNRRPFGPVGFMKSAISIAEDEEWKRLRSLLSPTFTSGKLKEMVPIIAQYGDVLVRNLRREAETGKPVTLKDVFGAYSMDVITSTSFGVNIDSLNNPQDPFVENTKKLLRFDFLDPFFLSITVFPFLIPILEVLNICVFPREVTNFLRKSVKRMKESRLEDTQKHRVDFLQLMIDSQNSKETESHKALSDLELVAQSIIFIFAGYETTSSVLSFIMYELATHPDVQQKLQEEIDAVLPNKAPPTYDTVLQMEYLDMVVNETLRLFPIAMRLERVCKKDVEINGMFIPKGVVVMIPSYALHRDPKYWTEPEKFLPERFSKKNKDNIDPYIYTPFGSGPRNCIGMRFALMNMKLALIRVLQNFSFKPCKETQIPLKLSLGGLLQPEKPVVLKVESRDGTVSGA
Sequence of Thyroid hormone receptor beta (Homo sapiens) (P10828 whole entry, looked up): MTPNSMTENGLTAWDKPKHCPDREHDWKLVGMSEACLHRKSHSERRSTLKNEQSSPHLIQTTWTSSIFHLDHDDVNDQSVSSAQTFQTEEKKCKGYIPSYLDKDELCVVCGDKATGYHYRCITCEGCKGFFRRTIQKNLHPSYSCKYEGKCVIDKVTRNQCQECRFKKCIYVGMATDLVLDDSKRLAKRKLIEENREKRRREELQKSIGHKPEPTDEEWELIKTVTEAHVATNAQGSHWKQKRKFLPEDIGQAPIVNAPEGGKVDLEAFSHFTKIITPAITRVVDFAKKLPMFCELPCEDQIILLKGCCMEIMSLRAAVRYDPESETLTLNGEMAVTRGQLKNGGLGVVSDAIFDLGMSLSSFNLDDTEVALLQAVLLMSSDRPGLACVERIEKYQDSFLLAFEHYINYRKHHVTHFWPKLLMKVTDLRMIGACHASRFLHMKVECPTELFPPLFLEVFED
Sequence of Vitamin D3 receptor (Homo sapiens) (P11473 whole entry, looked up): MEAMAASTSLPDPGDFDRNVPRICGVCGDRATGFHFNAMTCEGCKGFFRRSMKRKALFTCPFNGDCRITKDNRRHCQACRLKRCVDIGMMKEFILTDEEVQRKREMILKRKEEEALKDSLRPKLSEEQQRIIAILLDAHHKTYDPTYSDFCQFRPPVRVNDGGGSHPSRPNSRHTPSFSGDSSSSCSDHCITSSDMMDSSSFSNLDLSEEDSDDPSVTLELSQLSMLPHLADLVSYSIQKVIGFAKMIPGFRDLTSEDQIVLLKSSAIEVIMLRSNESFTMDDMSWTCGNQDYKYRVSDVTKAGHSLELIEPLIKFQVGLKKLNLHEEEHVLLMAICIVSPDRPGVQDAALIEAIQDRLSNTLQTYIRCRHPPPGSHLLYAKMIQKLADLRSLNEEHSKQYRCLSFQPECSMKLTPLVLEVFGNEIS

Cc1cccc(N)c1C
inactive: Potency [1] > 92 µM | Potency [2] > 92 µM | Potency [3] | outcome [4] | caspase-3 activation [5] 0.961% | outcome [6] | outcome [7] | Potency [8] | Potency [9] | outcome [10] | Potency [11] | Potency [12] | Potency [13] | Potency [14] | outcome [15] | Potency [16]

ClC(Cl)(Cl)C(Cl)(Cl)Cl
inactive: Potency [1] > 92 µM | Potency [2] > 92 µM | outcome [4] | caspase-3 activation [5] -0.424% | outcome [6] | outcome [7] | Potency [8] | Potency [9] | outcome [10] | outcome [17] | Potency [11] | Potency [12] | Potency [18] | Potency [19] | Potency [13] | Potency [14] | outcome [15] | Potency [16]
